# GLP-1R agonist: GLP-1 receptor (human) agonism. P43220. HEK293 GLP-1R CRE-luciferase, luminescence, 4-6 h; cells express a hypersensitive GLP-1R form. Potency, µM (titrated, usually from 45.6 µM), for inactives: top-dose activation, most hits filed as activators. actives 0.007% (n = 380,000). AID 624172; further: potency means the concentration at half of the fitted maximal effect; % of control where 0% means no effect
# ClpP mod: qHTS Assay for Activators of ClpP; ATP-dependent Clp protease proteolytic subunit (Bacillus subtilis (strain 168)), P80244; AID 651965, 2013; Potency, µM (top dose mostly 57.5 µM), inactives show at the top dose activity change, negative = active; actives 1.9% (n = 340,000); purified B. subtilis ClpP, FRET peptide cleavage, 20 min; active means well fitted falling curve with a large enough effect; inconclusive means small, poorly fitted or top-dose-only effect; inactive means no such curve, though single readings can be large or run the other way; further: potency means the concentration at half of the fitted maximal effect; the source files actives as falling curves though it sought activators and does not explain the sign; nearly all actives have a fitted effect of over 65% in size
#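 Buffer: 100 mM Tris/HCl pH8, 100 mM KCl, 0.05% low protease BSA, 2.5% glycerol, 0.01% Tween-20. ClpP 10 microg/mL final; 20 min RT; delta FRET normalized to ADEP and DMSO controls.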
# GLP1R cytotox: cytotoxic in the GLP-1 receptor inverse agonist counter-screen | HEK293 cAMP-luciferase reporter cells, luminescence, 24 h | Potency, µM (top dose mostly 38.3 µM), without a hit: top-dose activity change, negative = inhibition, usual class: inhibitors | actives 0.13% (n = 410,000);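 further: loss of luciferase light is scored as toxicity; potency means the concentration at half of the fitted maximal effect; on the % scale 0 is the no-effect control and ±100 the full control effect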
#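 Step one: seed cells (200 cells/uL, DMEM with 10% Nu serum, 1% pen-strep). Step two: 12-hour incubation at 37 deg C. Step three: pin 23 nL compound, incubate 24 hr. Step four: add luciferase reagent, read luminescence 12 min later.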
# DRD3 antagonist: antagonists of human D3 dopamine receptor | actives 2.5% (n = 360,000) | D3R cells, DiscoveRx beta-arrestin luminescence, antagonist mode; active compounds read low | max response, negative = inhibition, % | P35462; in the data active means max response below about -50%; inconclusive means no clear call, values can overlap the other calls; further: on the % scale 0 is the no-effect control and ±100 the full control effect
# Target sequence (P35462 whole entry, looked up): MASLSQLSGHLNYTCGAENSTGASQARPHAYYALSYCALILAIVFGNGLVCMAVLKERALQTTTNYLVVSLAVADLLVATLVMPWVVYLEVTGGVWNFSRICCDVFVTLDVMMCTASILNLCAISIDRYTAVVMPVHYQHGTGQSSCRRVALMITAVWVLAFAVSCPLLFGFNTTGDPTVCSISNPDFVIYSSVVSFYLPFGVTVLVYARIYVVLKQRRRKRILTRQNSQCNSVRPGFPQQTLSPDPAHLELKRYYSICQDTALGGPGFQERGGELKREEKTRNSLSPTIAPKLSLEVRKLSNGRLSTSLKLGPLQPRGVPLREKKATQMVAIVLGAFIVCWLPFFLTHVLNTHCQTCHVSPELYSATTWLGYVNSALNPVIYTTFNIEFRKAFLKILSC
#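 Cells plated overnight at 1500 cells/well, then exposed to library compounds with dopamine controls for 90 minutes at 37 degrees C. DiscoveRx reagent added for 30–60 minutes at room temperature; luminescence read, quantitative HTS format.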
# D3 ag: agonists of human D3 dopamine receptor; D3R DiscoveRx beta-arrestin cells, luminescence, 90 min; max activation, %; actives 0.58% (n = 410,000); in the data active means max activation above about 30%; further: 0% is about no effect
#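 Cells at 1500/well, incubated overnight, then treated with pinned compounds (dopamine as control) for 90 min at 37 degrees C. DiscoveRx reagent added for 30 - 60 minutes at room temperature; luminescence read.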
# GLP-1R inv ag: acts as inverse agonist at human GLP-1 receptor; actives 1.6% (n = 410,000); HEK293 GLP-1R CRE-luciferase, luminescence, 24 h; GLP-1R form is constitutively active; Potency, µM (series often up to 38.3 µM), inactives show at the highest dose activity change, negative = inhibition, usual class: inhibitors; further: potency means the concentration at half of the fitted maximal effect; on the % scale 0 is the no-effect control and ±100 the full control effect; nearly all actives have a fitted effect of over 55% in size
#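 Luminescence readout: a drop in cAMP-driven luciferase signal flags inverse agonism at a constitutively active GLP-1R stably expressed in HEK293. Compound exposure lasted 24 hr at 37 deg C, 5% CO2.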
# * marks the source's active call; other numbers are inactive results; ? = inconclusive; . = no result shown. The list is not random: actives were taken first. Their share in the collection is about 5.7%. Unless noted, the call rests on the fitted dose curve; in most records, active means well fitted curve in the direction sought with a large enough effect; inconclusive means small, poorly fitted or top-dose-only effect, or another doubt; inactive means no such curve, though single readings can be large; an effect the other way counts as inactive or inconclusive.
SMILES,GLP-1R agonist,ClpP mod,GLP1R cytotox,DRD3 antagonist,D3 ag,GLP-1R inv ag
COc1ccc(C(CNC(=O)Cc2ccccc2F)N2CCCCC2)cc1 (stereo unspecified),5.8%,-1.0%,4.8%,?,-32.6,13.7%
CCN1CCN(Cc2ccc(NC(=O)Nc3ccccc3OC)cc2)CC1,8.7%,-4.3%,-18.7%,-72.4*,-23.5,?
O=[N+]([O-])c1ccccc1NCCNS(=O)(=O)c1ccc(Cl)cc1,0.8%,2.2%,-19.9%,-26.3,-2.9,-23.7%
CN1C(=O)C(C)(C)c2cc(S(=O)(=O)N3CCCC3C(=O)Nc3ccc(F)cc3)ccc21 (stereo unspecified),.,0.9%,4.4%,.,0.3,3.5%
O=C(CN1CCCC1)N1CCCc2c1c(=O)oc1ccc(OCc3ccccc3)cc21,1.0%,31.6µM*,-10.2%,-24.6,25.0,?
O=C(CNC(=O)c1nc[nH]c1C(=O)NCC(=O)OCc1ccccc1)OCc1ccccc1,-2.6%,-0.2%,-13.5%,82.2,5.4,-6.7%
COc1ccc2cc(C(=O)C3CCCN(Cc4cnc(N5CCOCC5)s4)C3)ccc2c1 (stereo unspecified),9.8%,.,-33.7%,2.7,-15.8,?
COc1cc(C)ccc1OCc1cc(C(=O)NC(c2ccccn2)C(F)(F)F)no1 (stereo unspecified),5.8%,-3.4%,3.8%,-6.8,1.9,12.6µM*
CC(C)CN(C[C@@H](OP(=O)(O)O)[C@H](Cc1ccccc1)NC(=O)O[C@H]1CCOC1)S(=O)(=O)c1ccc(N)cc1,.,.,.,.,-0.6,.
CC1(C)C2CC[C@]1(C)[C@@H](O)C2,8.9%,.,.,.,.,.
Cc1cccc(N2CCN(C(=O)Cn3c(-c4cccs4)cc4ccccc43)CC2)c1C,.,15.8µM*,-0.7%,.,4.7,?
CN1CCCN(C(=O)/C=C/c2ccc(Cl)cc2Cl)CC1,-7.4%,-0.1%,?,-3.1,-1.9,7.94µM*
COc1ccc(/C=N/NC(=O)CC(=O)N/N=C/c2ccc(OC)cc2)cc1,10.1%,.,-19.4%,-4.0,-1.6,9.2%
Cc1cccc(Cn2c(C)c(CNC3CCCCCC3)c(C(=O)O)c2C)c1,.,-1.6%,-2.7%,.,-16.0,-8.6%
COc1ccc(N2CCN(CC(=O)Nc3ccc(SC(F)F)cc3)CC2)cc1,-5.6%,-1.4%,-6.4%,-29.1,4.7,10µM*
CCOc1ccc(N(C)C(=O)C2CCN(S(=O)(=O)c3c(C)noc3/C=C/c3ccc(C)cc3)CC2)cc1,.,?,2.7%,.,-14.0,-8.6%
Cc1cc(C)n(C(C)CC(=O)NCc2ccc(N(C)C)cc2)n1 (stereo unspecified),.,-6.8%,7.3%,.,-3.3,-1.4%
COc1cccc(CNC(=O)CCCN2C(=O)CCn3nc(-c4cccn4C)cc32)c1,.,-0.2%,-7.6%,.,7.5,-0.9%
Cc1ccc(OCC(O)Cn2c(=N)n(CCN3CCOCC3)c3ccccc32)cc1 (stereo unspecified),4.0%,-0.5%,-15.6%,-1.6,2.9,?
COc1ccc(Sc2ccc(-c3nc4cnccn4c3NC3CCCCC3)cc2OC)cc1,6.4%,-22.1%,28.4%,48.5,45.8*,10.1%
CCC(=O)Nc1c(-c2ccc(OC)cc2)c(=O)c2ccccc2n1C,-1.3%,35.5µM*,-17.2%,-6.8,18.5,1.0%
COC(=O)c1c(NC(=O)c2ccc(C)cc2)sc(Cc2ccccc2)c1C,2.7%,?,20.9%,-64.9*,-1.3,7.4%
COc1ccc(CN2CC[C@H]3C=CC[C@@H](C(=O)Nc4ccc(Cl)cc4Cl)[C@H]3C2=O)cc1OC,.,-2.5%,.,.,.,.
COc1ccc(C)cc1NC(=O)c1cnc2ccc(C)cn2c1=O,.,-4.9%,14.6%,.,-8.4,1.8%
Cc1ccc(-n2c(-c3ccccc3)n[nH]c2=S)cc1,-6.2%,-8.6%,?,0.0,1.2,6.1%
